The results in this text go back to PubChem BioAssay.

Entries with a potency or affinity are not part of this list. Activity calls are given as the source filed them.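 The calls were made as follows, unless noted: active = a fitted half-maximal concentration no higher than twice the top valid tested dose, with signal falling as cells die; inconclusive = flat curve between -70% and -30%, or poor fit; inactive = the rest, including signal rising instead of falling.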

A short description of the first assay: viability loss in HepG2 hepatoma cells – cell-based, cherry-picks, set 2, cytotoxicity control, dose response (AID 687002;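 active = a dose-response fit showing signal loss, with half-maximal concentration no higher than twice the top tested dose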). The settings on record: ATP luminescence (CellTiter-Glo), 48 h; series mostly up to 26 µM; activity change, negative = cytotoxicity: at the top concentration. (Cellular ATP, detected with luciferase, serves as a proxy for viable cell number.)
For `Cc1cc(C(=O)Nc2cccc3c2O[C@@H](CN(C)S(=O)(=O)c2ccccc2)[C@@H](C)CN([C@@H](C)CO)C3=O)n(C)n1`, the “activity change, negative = cytotoxicity” value was -1.94% [at 23.5 µM] (inactive).

Turning to `COc1cccc(S(=O)(=O)Nc2ccc3c(c2)OC[C@@H](C)NC[C@H](C)[C@@H](OC)CN(C)C3=O)c1`, the “activity change, negative = cytotoxicity” value is -3.68% (inactive).

As to `CCC(=O)N1[C@H](CO)[C@H](c2ccc(-c3ccc(F)cc3)cc2)[C@@H]1CNC(C)=O`, the “activity change, negative = cytotoxicity” value is 0.835% (inactive).

For `CC(=O)c1cccc(NC(=S)NC2CCCCCCC2)c1`, the “activity change, negative = cytotoxicity” value was -8.15% (inactive).

With `Cc1ccccc1S(=O)(=O)N[C@@H]1CC[C@H](CCNS(=O)(=O)c2cccc(F)c2)O[C@H]1CO`, the “activity change, negative = cytotoxicity” value is -13.7% (inactive).

For `CC(C)CC#Cc1cnc2c(c1)C(=O)N([C@@H](C)CO)C[C@H](C)[C@H](CN(C)C(=O)c1ccc3c(c1)OCO3)O2`, the “activity change, negative = cytotoxicity” value is 2.06% (inactive).

Consider `Cc1ccc(/C=C2\SC(=S)N(NS(=O)(=O)c3ccc(C)cc3)C2=O)cc1`, for which the “activity change, negative = cytotoxicity” value is 0.049% (inactive).

Take `O=c1nc(-c2ccccc2)c2ccccc2[nH]1`: the “activity change, negative = cytotoxicity” value is 1.9% (inactive).

With `O=C(C[C@H]1CC[C@@H]2[C@H](COC[C@H](O)CN2CC2CCOCC2)O1)NCc1ccc(Cl)cc1`, the “activity change, negative = cytotoxicity” value was 7.95% (inactive).

Take `CC(NC(=O)COc1ccccc1C(C)(C)C)c1ccccc1` (stereo not drawn): the “activity change, negative = cytotoxicity” value is 10.1% [at 42 µM] (inactive).

For `Cc1cccc(C)c1NC(=O)C1(NC(=O)C2CCC(=O)N2)CCCCC1` (stereo not drawn), the “activity change, negative = cytotoxicity” value is 7.97% (inactive).

Consider `Cc1ccc(C)c(NC(=O)C2(C)CCN2C(=O)C(C)C)c1` (stereo not drawn), for which the “activity change, negative = cytotoxicity” value was 4.19% (inactive).

As to `CCOC(=O)CNC(=O)CSc1ncnc2c1cnn2-c1ccc(Cl)cc1`, the “activity change, negative = cytotoxicity” value was 11.4% (inactive).

As to `Cc1cc(OCC(=O)N(C)Cc2ccccc2)cc(C)c1Cl`, the “activity change, negative = cytotoxicity” value was 6.31% (inactive).

With `COc1cccc(NC(=O)CN2CCN(S(=O)(=O)c3ccc(C(C)C)cc3)CC2)c1`, the “activity change, negative = cytotoxicity” value is -4.82% (inactive).

For the compound `C[C@@H]1CN([C@H](C)CO)C(=O)c2ccccc2-c2ccccc2CO[C@H]1CN(C)S(=O)(=O)c1cccc(C#N)c1`, the “activity change, negative = cytotoxicity” value was -4.74% (inactive).

As for `CC(NC1CCCC1)C(=O)Nc1ccccc1-c1ccccc1` (stereo not drawn), the “activity change, negative = cytotoxicity” value is 4.15% (inactive).

As for `CCC(=O)N1CCC1(C)C(=O)Nc1ccc(C)c(C)c1` (stereo not drawn), the “activity change, negative = cytotoxicity” value was 9.63% (inactive).

Regarding `CO[C@H]1CN(C)C(=O)c2ccc(NC(=O)NC(C)C)cc2OC[C@@H](C)NC[C@H]1C`, the “activity change, negative = cytotoxicity” value was 13.3% (inactive).

Take `Cc1ccc(S(=O)(=O)N[C@H]2CC[C@H](CC(=O)NCc3ccccc3F)O[C@H]2CO)cc1`: the “activity change, negative = cytotoxicity” value is -3.81% (inactive).

Take `Cc1cc(OCC(=O)NC(C)c2ccccc2)ccc1[N+](=O)[O-]` (stereo not drawn): the “activity change, negative = cytotoxicity” value is 5.47% (inactive).

As for `C[C@H]1CN([C@@H](C)CO)C(=O)Cc2cc(NC(=O)C3CC3)ccc2O[C@@H]1CN(C)C(=O)Nc1cccc2ccccc12`, the “activity change, negative = cytotoxicity” value was 1.2% [at 23.5 µM] (inactive).

`CCCN1C(=O)C(O)(C2CC(=O)CC(C)(C)O2)c2ccccc21` (stereo not drawn): the “activity change, negative = cytotoxicity” value is -6.48% (inactive).

On to `Cc1ccc2c(C)c(C(=O)N3CCN(Cc4ccccn4)CC3)oc2c1C`, for which the “activity change, negative = cytotoxicity” value was -0.842% (inactive).

Consider `CCCC[C@@H]1CNC(=S)N1CCc1cccc(F)c1`, for which the “activity change, negative = cytotoxicity” value is 8.08% (inactive).

Consider `CCOC(=O)CNC(=O)CSc1ncnc2c1cnn2-c1ccccc1`, for which the “activity change, negative = cytotoxicity” value was -7.11% (inactive).

For `Cc1ccccc1OCC(=O)NC(C)c1ccccc1` (stereo not drawn), the “activity change, negative = cytotoxicity” value was 4.07% (inactive).

For `C/C=C/c1ccc([C@@H]2[C@@H](CNC(=O)C3CCC3)N(C(=O)NCCC)[C@H]2CO)cc1`, the “activity change, negative = cytotoxicity” value is -8.92% (inactive).

For the compound `C[C@H](NC(=O)C[C@H]1CC[C@@H](NC(=O)Cc2ccccn2)[C@@H](CO)O1)c1ccccc1`, the “activity change, negative = cytotoxicity” value was 1.84% (inactive).

With `O=C1CCC(C(=O)Nc2ccc([N+](=O)[O-])cc2)N1` (stereo not drawn), the “activity change, negative = cytotoxicity” value is 2.88% (inactive).

In the case of `COCC#Cc1cnc2c(c1)C(=O)N([C@@H](C)CO)C[C@H](C)[C@H](CN(C)C(=O)Nc1ccc(OC)cc1)O2`, the “activity change, negative = cytotoxicity” value is 2.71% (inactive).

For `Cc1ccc(C(=O)n2nnc3ccccc32)cc1[N+](=O)[O-]`, the “activity change, negative = cytotoxicity” value was -0.078% (inactive).

With `O=C(COc1ccccc1)NCc1ccccc1`, the “activity change, negative = cytotoxicity” value was -2.58% (inactive).

Regarding `O=C(CCCNC(=O)c1ccc(Cl)cc1)Nc1nccs1`, the “activity change, negative = cytotoxicity” value was -8.65% (inactive).

On to `CC(C)NC(=O)Nc1ccc2c(c1)C(=O)N([C@H](C)CO)C[C@H](C)[C@H](CN(C)Cc1ccncc1)OCCCC[C@H](C)O2`, for which the “activity change, negative = cytotoxicity” value is 4.36% (inactive).

In the case of `COc1cccc(S(=O)(=O)Nc2ccc3c(c2)[C@H]2C[C@@H](CC(=O)NC4CCCCC4)O[C@@H](CO)[C@H]2O3)c1`, the “activity change, negative = cytotoxicity” value is 0.802% [at 23.5 µM] (inactive).

Turning to `Fc1ccc(CNC(=S)NCc2cccc(Cl)c2)cc1`, the “activity change, negative = cytotoxicity” value was -7.39% (inactive).

Regarding `CCOC(=O)CNC(=O)CSc1ncnc2c1cnn2-c1ccc(C)cc1`, the “activity change, negative = cytotoxicity” value is -10.4% (inactive).

For `C[C@H](CO)N1C[C@H](C)[C@H](CN(C)CC2CCCCC2)Oc2c(NS(C)(=O)=O)cccc2C1=O`, the “activity change, negative = cytotoxicity” value is 1.48% (inactive).

The nature of another assay: viability loss in HeLa cells – cell-based, ATP luminescence, cherry-pick samples, cytotoxicity control, dose response (AID 687004).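 Also: 0% = neutral control median and -100% = staurosporine 10 µM control median.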 The note with it: ATP luminescence (CellTiter-Glo), 48 h; series mostly up to 26 µM; activity change, negative = cytotoxicity: at the top concentration.
With `Cc1cc(C(=O)Nc2cccc3c2O[C@@H](CN(C)S(=O)(=O)c2ccccc2)[C@@H](C)CN([C@@H](C)CO)C3=O)n(C)n1`, the “activity change, negative = cytotoxicity” value was 0.215% [at 23.5 µM] (inactive).

Regarding `COc1cccc(S(=O)(=O)Nc2ccc3c(c2)OC[C@@H](C)NC[C@H](C)[C@@H](OC)CN(C)C3=O)c1`, the “activity change, negative = cytotoxicity” value was -0.599% (inactive).

As for `CCC(=O)N1[C@H](CO)[C@H](c2ccc(-c3ccc(F)cc3)cc2)[C@@H]1CNC(C)=O`, the “activity change, negative = cytotoxicity” value is 52.8% (inactive).

Consider `CC(=O)c1cccc(NC(=S)NC2CCCCCCC2)c1`, for which the “activity change, negative = cytotoxicity” value was 6.71% (inactive).

Turning to `Cc1ccccc1S(=O)(=O)N[C@@H]1CC[C@H](CCNS(=O)(=O)c2cccc(F)c2)O[C@H]1CO`, the “activity change, negative = cytotoxicity” value was -1.82% (inactive).

For the compound `CC(C)CC#Cc1cnc2c(c1)C(=O)N([C@@H](C)CO)C[C@H](C)[C@H](CN(C)C(=O)c1ccc3c(c1)OCO3)O2`, the “activity change, negative = cytotoxicity” value was 5.46% (inactive).

As for `Cc1ccc(/C=C2\SC(=S)N(NS(=O)(=O)c3ccc(C)cc3)C2=O)cc1`, the “activity change, negative = cytotoxicity” value was 3.22% (inactive).

`O=c1nc(-c2ccccc2)c2ccccc2[nH]1`: the “activity change, negative = cytotoxicity” value is 3.6% (inactive).

For the compound `O=C(C[C@H]1CC[C@@H]2[C@H](COC[C@H](O)CN2CC2CCOCC2)O1)NCc1ccc(Cl)cc1`, the “activity change, negative = cytotoxicity” value was 9.33% (inactive).

For `CC(NC(=O)COc1ccccc1C(C)(C)C)c1ccccc1` (stereo not drawn), the “activity change, negative = cytotoxicity” value was -1.73% [at 42 µM] (inactive).

For `Cc1cccc(C)c1NC(=O)C1(NC(=O)C2CCC(=O)N2)CCCCC1` (stereo not drawn), the “activity change, negative = cytotoxicity” value is 11.5% (inactive).

Consider `Cc1ccc(C)c(NC(=O)C2(C)CCN2C(=O)C(C)C)c1` (stereo not drawn), for which the “activity change, negative = cytotoxicity” value was 14.7% (inactive).

With `CCOC(=O)CNC(=O)CSc1ncnc2c1cnn2-c1ccc(Cl)cc1`, the “activity change, negative = cytotoxicity” value was 10.6% (inactive).

As to `Cc1cc(OCC(=O)N(C)Cc2ccccc2)cc(C)c1Cl`, the “activity change, negative = cytotoxicity” value was -13.7% (inactive).

On to `COc1cccc(NC(=O)CN2CCN(S(=O)(=O)c3ccc(C(C)C)cc3)CC2)c1`, for which the “activity change, negative = cytotoxicity” value was 7% (inactive).

Take `C[C@@H]1CN([C@H](C)CO)C(=O)c2ccccc2-c2ccccc2CO[C@H]1CN(C)S(=O)(=O)c1cccc(C#N)c1`: the “activity change, negative = cytotoxicity” value is -10.5% (inactive).

As to `CC(NC1CCCC1)C(=O)Nc1ccccc1-c1ccccc1` (stereo not drawn), the “activity change, negative = cytotoxicity” value was 0.447% (inactive).

Take `CCC(=O)N1CCC1(C)C(=O)Nc1ccc(C)c(C)c1` (stereo not drawn): the “activity change, negative = cytotoxicity” value is 14.3% (inactive).

As for `CO[C@H]1CN(C)C(=O)c2ccc(NC(=O)NC(C)C)cc2OC[C@@H](C)NC[C@H]1C`, the “activity change, negative = cytotoxicity” value is 2.85% (inactive).

Consider `Cc1ccc(S(=O)(=O)N[C@H]2CC[C@H](CC(=O)NCc3ccccc3F)O[C@H]2CO)cc1`, for which the “activity change, negative = cytotoxicity” value was 17.3% (inactive).

On to `Cc1cc(OCC(=O)NC(C)c2ccccc2)ccc1[N+](=O)[O-]` (stereo not drawn), for which the “activity change, negative = cytotoxicity” value is 13% (inactive).

With `C[C@H]1CN([C@@H](C)CO)C(=O)Cc2cc(NC(=O)C3CC3)ccc2O[C@@H]1CN(C)C(=O)Nc1cccc2ccccc12`, the “activity change, negative = cytotoxicity” value was 0.429% [at 23.5 µM] (inactive).

For the compound `CCCN1C(=O)C(O)(C2CC(=O)CC(C)(C)O2)c2ccccc21` (stereo not drawn), the “activity change, negative = cytotoxicity” value is -2.04% (inactive).

On to `Cc1ccc2c(C)c(C(=O)N3CCN(Cc4ccccn4)CC3)oc2c1C`, for which the “activity change, negative = cytotoxicity” value is 2.18% (inactive).

Consider `CCCC[C@@H]1CNC(=S)N1CCc1cccc(F)c1`, for which the “activity change, negative = cytotoxicity” value is 5.15% (inactive).

`CCOC(=O)CNC(=O)CSc1ncnc2c1cnn2-c1ccccc1`: the “activity change, negative = cytotoxicity” value was 7.11% (inactive).

In the case of `Cc1ccccc1OCC(=O)NC(C)c1ccccc1` (stereo not drawn), the “activity change, negative = cytotoxicity” value is -2.83% (inactive).

Take `C/C=C/c1ccc([C@@H]2[C@@H](CNC(=O)C3CCC3)N(C(=O)NCCC)[C@H]2CO)cc1`: the “activity change, negative = cytotoxicity” value is 2.01% (inactive).

On to `C[C@H](NC(=O)C[C@H]1CC[C@@H](NC(=O)Cc2ccccn2)[C@@H](CO)O1)c1ccccc1`, for which the “activity change, negative = cytotoxicity” value is -6.63% (inactive).

As to `O=C1CCC(C(=O)Nc2ccc([N+](=O)[O-])cc2)N1` (stereo not drawn), the “activity change, negative = cytotoxicity” value was 3.71% (inactive).

Turning to `COCC#Cc1cnc2c(c1)C(=O)N([C@@H](C)CO)C[C@H](C)[C@H](CN(C)C(=O)Nc1ccc(OC)cc1)O2`, the “activity change, negative = cytotoxicity” value was -1.32% (inactive).

For the compound `Cc1ccc(C(=O)n2nnc3ccccc32)cc1[N+](=O)[O-]`, the “activity change, negative = cytotoxicity” value is 0.569% (inactive).

Regarding `O=C(COc1ccccc1)NCc1ccccc1`, the “activity change, negative = cytotoxicity” value is -4.34% (inactive).

On to `O=C(CCCNC(=O)c1ccc(Cl)cc1)Nc1nccs1`, for which the “activity change, negative = cytotoxicity” value was 0.217% (inactive).

Take `CC(C)NC(=O)Nc1ccc2c(c1)C(=O)N([C@H](C)CO)C[C@H](C)[C@H](CN(C)Cc1ccncc1)OCCCC[C@H](C)O2`: the “activity change, negative = cytotoxicity” value is -2.73% (inactive).

With `COc1cccc(S(=O)(=O)Nc2ccc3c(c2)[C@H]2C[C@@H](CC(=O)NC4CCCCC4)O[C@@H](CO)[C@H]2O3)c1`, the “activity change, negative = cytotoxicity” value was 16.5% [at 23.5 µM] (inactive).

Take `Fc1ccc(CNC(=S)NCc2cccc(Cl)c2)cc1`: the “activity change, negative = cytotoxicity” value was 1.46% (inactive).

Regarding `CCOC(=O)CNC(=O)CSc1ncnc2c1cnn2-c1ccc(C)cc1`, the “activity change, negative = cytotoxicity” value is -1.66% (inactive).

Consider `C[C@H](CO)N1C[C@H](C)[C@H](CN(C)CC2CCCCC2)Oc2c(NS(C)(=O)=O)cccc2C1=O`, for which the “activity change, negative = cytotoxicity” value was 21% (inactive).
